Experiment: small-molecule microarray binders of probe aEGFR, primary screen, biochemical, biotinylated probe, 635/667 nm fluorescence (AID 1097);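 note: probe is a biotinylated anti-EGFR antibody binding compounds printed on slides; score combines fluorescence near 667 nm and signal to noise of each spot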
Settings: higher = more signal

SMILES | composite z-score
C[C@@]1([C@@H](NS(=O)(=O)c2cccc3cccnc23)c2ccc(-c3ccccc3)cc2)C[C@H]1C1CCCCC1 | -0.0316
O=C1O[C@H](c2ccccc2)[C@H](c2ccccc2)N2[C@H]1[C@@H](C(=O)N1CCN(c3ncccn3)CC1)[C@]1(C(=O)Nc3ccc(C#CC4(O)CCCCCC4)cc31)[C@H]2c1ccc(O)cc1 | -0.0225
C=CCC(OC(C)=O)[C@@H]1[C@@H](N(Cc2ccc(-c3ccccc3)cc2)C(=O)Cc2ccc(OC)cc2)c2cc(OCCCO)ccc2N1C(=O)c1ccc2ccccc2c1 (some centres not stated) | -0.17
O=C(NC1CC1)[C@@H]1c2ccccc2C(=O)N(C2CCCCC2)[C@H]1c1ccc(CO)cc1 | 0.595
COC(=O)[C@@]1(Cc2ccccc2)[C@H]2c3cc(C(=O)N(C)C)n(Cc4nc5ccccc5[nH]4)c3C[C@H]2CN1C(=O)c1ccccc1 | 0.135
C=CCOC(=O)[C@@H]1[C@H]2C(=O)O[C@H](c3ccccc3)[C@H](c3ccccc3)N2[C@H](c2ccc(OCCOC(=O)[C@@H]3C[C@@H]4C(=O)N[C@@H](CC(C)C)C(=O)N4[C@@H]3c3ccc(O)cc3)cc2)[C@@]12C(=O)Nc1ccc(I)cc12 | 0.105
COCCOC(=O)N1C(=O)[C@@]2(c3cc(C#CCNC(N)=O)ccc31)[C@H](C(N)=O)[C@H]1C(=O)O[C@H](c3ccccc3)[C@H](c3ccccc3)N1[C@@H]2c1ccc(O)cc1 | -0.0828
C=CCNC(=O)[C@H]1[C@@H]2C(=O)O[C@@H](c3ccccc3)[C@@H](c3ccccc3)N2[C@@H](c2ccc(OCCO)cc2)[C@]12C(=O)Nc1ccc(C#Cc3ccc(OC)cc3)cc12 | 0.166
CN1C(=O)C2C=CC(C(O)c3ccc(I)cc3)N(N(c3ccccc3)c3ccccc3)C2C1=O (configuration not stated) | -0.0903
Cc1ccc(S[C@]2(C(=O)NCc3ccccc3)CC(=O)N(Cc3ccccc3Cl)[C@@H]2c2ccc(CO)cc2)cc1 | -0.258
C[C@]1(C(=O)O)c2ccccc2C(=O)N(Cc2cc(C(F)(F)F)cc(C(F)(F)F)c2)[C@H]1c1ccc(CO)cc1 | -0.186
COC(=O)C(CC#Cc1ccc2c(c1)[C@]1(C(=O)N2)[C@H](C(N)=O)[C@H]2C(=O)O[C@H](c3ccccc3)[C@H](c3ccccc3)N2[C@@H]1c1ccccc1OCCO)C(=O)OC | 0.0167
COC(=O)[C@@]1(Cc2ccc(F)cc2)[C@H]2c3cc(C(=O)N(C)C)n(Cc4ccc(C(F)(F)F)nc4)c3C[C@H]2CN1C(=O)c1ccccc1 | 0.379
CCN1C(=O)C2CC(=O)C3C(CN(S(=O)(=O)c4ccc(C)cc4)C3c3ccc(C)cc3)C2C1=O (configuration not stated) | -0.0089
C=C[C@H](OC)[C@@H](O)c1ccc(OC)c(O)c1 | -0.258
CCCCCN1CC=CC23O[C@@H]4/C=C\CCCOC(=O)C4[C@H]2C(=O)N(CCCCCO)[C@@H]3C1=O (some centres not stated) | -0.175
CC(C)C[C@H]1NC(=O)CNC(=O)[C@@]23C(=O)N[C@@H](Cc4ccccc4)C2[C@H](C)[C@@]2(C)O[C@H]2C3/C=C/C/C=C\CNC1=O (some centres not stated) | -0.105
C=CCNC(=O)[C@@H]1[C@H]2C(=O)O[C@H](c3ccccc3)[C@H](c3ccccc3)N2[C@H](c2ccc(OCCO)cc2)[C@@]12C(=O)Nc1ccc(C#CCNC(N)=O)cc12 | -0.182
CC(C)[Si](C#Cc1ccccc1)(O[C@H](c1ccccc1)c1cn(Cc2ccccc2)nn1)C(C)C | -0.133
C=C(C(=O)CC[C@@H](OC(=O)c1cccnc1)c1cccc(OCCO)c1)C(C)C | 0.0391
CCCCN1CC=CC23O[C@@H]4/C=C\CCC(C)OC(=O)C4[C@H]2C(=O)N(CCO)[C@@H]3C1=O (some centres not stated) | -0.157
O=C/C=C/c1ccc(-c2ccccc2)cc1 | -0.15
COc1cc(CO)cc(I)c1O[C@H]1C=C(C(=O)NCCO)C[C@@H](N(CCN2CCOCC2)C(=O)C2CCCO2)[C@@H]1O (some centres not stated) | -0.0106
CC(C)C[C@@H]1NC(=O)[C@H]2C[C@@H](C(=O)O)[C@@H](c3cccc(OCCO)c3)N2C1=O | 0.0588
COc1cc(Cc2cc3c(c(CCc4ccccc4)n2)[Si](C(C)C)(C(C)C)O[C@H]3c2ccccc2)cc(OC)c1OC | -0.129
C=CCNC(=O)[C@@H]1[C@H]2C(=O)O[C@H](c3ccccc3)[C@H](c3ccccc3)N2[C@H](c2ccc(O)cc2)[C@@]12C(=O)Nc1ccc(C#CC3=CCCCC3)cc12 | 0.392
Cc1cccc([C@H]2C[C@H]3C(Br)=C[C@@]2(CO)C(=O)[C@]32CO2)c1 | -0.219
